This excerpt belongs to a sample that is enriched for hits.
Lassa entry inh: qHTS for Inhibitors of binding or entry into cells for Lassa Virus | Lassa virus pseudotype entry inhibition, cell reporter | hit rate 1.2% among 300,000 | AID 540256, 2011 | Potency, µM (doses to about 37.9 µM), hits mostly inhibitors; calls by dose curve; tested in HEK293 cells; further: nearly all actives have a fitted effect of over 50% in size
Shiga toxin inh: A qHTS for Small Molecule Inhibitors of Shiga Toxin. hit rate 9.2% among 290,000. AID 2315, 2010. inhibition, % at 38.7 µM. Vero cells, Shiga toxin protein synthesis inhibition reporter; in the data active means inhibition mostly above about 28%, no sharp cut-off; inactive means mostly below about 43%
VACV Venus inh: qHTS for Stage-Specific Inhibitors of Vaccinia Orthopoxvirus: Venus Reporter Primary qHTS. Vaccinia virus Venus reporter expression, fluorescence. Potency, µM (top dose mostly 36.5 µM), most hits filed as inhibitors. hit rate 0.46% among 330,000; calls by dose curve; tested in A549 cells; further: nearly all actives have a fitted effect of over 30% in size
VACV mCherry inh: qHTS for Stage-Specific Inhibitors of Vaccinia Orthopoxvirus: mCherry Reporter Primary qHTS. Potency, µM (doses to about 36.5 µM), hits mostly inhibitors. AID 720579, 2013. hit rate 0.63% among 310,000. Vaccinia virus mCherry reporter infection, fluorescence; calls by dose curve; tested in A549 cells; further: nearly all actives have a fitted effect of over 35% in size
MARV entry inh: qHTS for inhibitors of binding or entry into cells for Marburg Virus | Marburg virus pseudotyped entry inhibition, cell reporter | AID 540276, 2011 | Potency, µM (series often up to 37.8 µM), hits mostly inhibitors | hit rate 1.8% among 300,000; calls by dose curve; tested in HEK293 cells
CHX counter: Cycloheximide Counterscreen for Small Molecule Inhibitors of Shiga Toxin; max response, %; hit rate 12% among 300,000; AID 2314, 2010; cell reporter, cycloheximide protein synthesis inhibition counterscreen; in the data active means max response mostly above about 13%, no sharp cut-off; inactive means mostly below about 14%; further: read at 38.3 µM for the half of the compounds with a filed dose
Large screens that a line does not name were inactive; ! = repeats disagree.

CCOc1ccc(-n2cc(-c3ccccc3)c3c(N4CCC(C)CC4)ncnc32)cc1	none (no result: Shiga toxin inh, MARV entry inh, CHX counter)
COc1ccc(C2CC(c3ccc4ccccc4c3)=NN2C(=O)CN2CCC(C(N)=O)CC2)cc1 (stereo not given)	Shiga toxin inh 78.6, CHX counter 57.5
CCC(C)NS(=O)(=O)c1ccc(S(=O)(=O)N(CCc2ccc(OC)c(OC)c2)Cc2cccs2)cc1 (stereo not given)	Lassa entry inh inconclusive, VACV mCherry inh inconclusive, MARV entry inh 3.5µM
CCN(CC)C(NC(=O)c1ccccc1)C(=O)c1ccccc1 (stereo not given)	CHX counter 55 (no result: VACV mCherry inh)
C#CCn1cc(/C=N/Nc2nc3ccccc3[nH]2)c2ccccc21	Lassa entry inh inconclusive, Shiga toxin inh 81, VACV Venus inh inconclusive, VACV mCherry inh inconclusive, MARV entry inh inconclusive, CHX counter 54
CCCn1nnc(NC(=O)COc2cc(C)ccc2C(C)C)n1	none
COc1ccccc1Nc1ncnc2c1cnn2-c1cccc(C)c1	Shiga toxin inh 83, CHX counter 51 (no result: VACV Venus inh, VACV mCherry inh)
CNC(=O)c1c(NC(=O)c2nc(SCc3ccc(C)cc3)ncc2Cl)sc2c1CCCC2	MARV entry inh inconclusive (no result: Shiga toxin inh, CHX counter)
Cc1ccccc1OCCCn1c(CO)nc2ccccc21	Shiga toxin inh 71.5, CHX counter 17.6
CCCOc1ccc(/C(O)=C2/C(=O)C(=O)N(CCN(C)C)C2c2ccco2)cc1 (stereo not given)	Shiga toxin inh 74, CHX counter 37 (no result: VACV mCherry inh)
Fc1ccccc1C1CCN(Cc2nc(CC3CC3)no2)C1 (stereo not given)	Shiga toxin inh 75, MARV entry inh inconclusive, CHX counter 28
O=C(CN1CCOCC1)c1cccc2ccccc12	Lassa entry inh inconclusive
COn1c(-c2ccccc2)nc2c1CCc1c-2no[n+]1[O-]	none (no result: VACV mCherry inh)
O=C(Cc1ccc2c(c1)OCCO2)c1c(O)cc(O)cc1O	Lassa entry inh inconclusive, Shiga toxin inh 57, CHX counter 32
Cc1cc2nn(-c3ccccc3)nc2cc1NC(=O)Cc1ccc(Cl)cc1	Lassa entry inh inconclusive (no result: Shiga toxin inh, MARV entry inh, CHX counter)
O=C(COc1ccccc1Cl)NC(=S)Nc1cccc(NC(=O)c2ccccc2Cl)c1	Lassa entry inh inconclusive, VACV mCherry inh inconclusive
O=C(/C=C/c1cccc(Cl)c1)c1ccc([N+](=O)[O-])o1	VACV Venus inh 10µM, VACV mCherry inh 10µM (no result: Lassa entry inh, Shiga toxin inh, MARV entry inh, CHX counter)
COc1cc(/C=N/NC(=O)NC2CCCCC2)cc(OC)c1O	none (no result: Lassa entry inh, VACV Venus inh, VACV mCherry inh, MARV entry inh)
Cc1ccc(/C=[N+](\[O-])c2ccc(N(C)C)cc2)c2nsnc12	Lassa entry inh inconclusive, Shiga toxin inh 85, MARV entry inh inconclusive, CHX counter 34
O=C(N/N=C/C(Br)=C/c1ccccc1)C(O)c1ccccc1 (stereo not given)	Lassa entry inh inconclusive, Shiga toxin inh 74, MARV entry inh inconclusive, CHX counter 44
O=C(NCCN1CCOCC1)c1cc(-c2ccccc2)on1	Shiga toxin inh 74, CHX counter 22
CC1(C(=O)NCc2cccs2)Cc2c(-c3cccc(C(F)(F)F)c3)ccnc2O1 (stereo not given)	none (no result: Lassa entry inh, Shiga toxin inh, MARV entry inh, CHX counter)
CCCC(=O)NC(c1ccco1)c1cc([N+](=O)[O-])c2cccnc2c1O (stereo not given)	Lassa entry inh inconclusive, MARV entry inh inconclusive

From PubChem BioAssay
